Screening results: PubChem BioAssay, National Center for Advancing Translational Sciences (NCATS)
D1 potentiator – Potentiators of Human D1 Dopamine Receptor: qHTS; potentiation, % at 10 µM; AID 504651, 2011; actives 0.036% (n = 360,000); D(1A) dopamine receptor (Homo sapiens), P21728; HEK293 TREx D1 cells, calcium flux, dopamine EC20 potentiation; in the data active means potentiation above about 30%; further: 0% is about no effect
TRHR ag – qHTS for Small Molecule Agonists and Allosteric Enhancers of Human TRH Receptor: Primary Screen for Agonists; activation, % at 2 µM; TRHR cells, calcium flux fluo-8, FDSS agonist mode; Thyrotropin-releasing hormone receptor (Homo sapiens), P34981; actives 0.18% (n = 360,000); further: 0% is about no effect
Target sequence (P34981 whole entry, looked up): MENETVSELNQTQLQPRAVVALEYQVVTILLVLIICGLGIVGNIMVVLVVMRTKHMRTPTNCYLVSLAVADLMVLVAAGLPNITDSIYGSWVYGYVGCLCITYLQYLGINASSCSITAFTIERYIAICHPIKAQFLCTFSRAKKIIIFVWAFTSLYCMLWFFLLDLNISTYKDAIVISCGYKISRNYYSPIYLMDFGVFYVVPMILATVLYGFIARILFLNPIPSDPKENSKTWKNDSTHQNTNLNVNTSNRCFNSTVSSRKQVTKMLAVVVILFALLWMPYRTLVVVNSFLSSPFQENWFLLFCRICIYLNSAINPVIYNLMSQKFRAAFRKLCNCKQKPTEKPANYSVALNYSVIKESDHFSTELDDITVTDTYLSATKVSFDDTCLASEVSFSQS
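Agonist-mode FDSS calcium read (Ex 480/Em 530, 1 s cycles) in 1536-well TRHR cells with fluo-8 dye, after 10-cycle baseline and 23 nL compound addition; TRH at EC20 (10 nM final) added afterwards for the enhancer phase.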
D1 agonist – Allosteric Agonists of the Human D1 Dopamine Receptor: qHTS; HEK293 T-REx D1 cells, calcium flux, agonist mode; activation, % at 2 µM; actives 1% (n = 360,000); AID 504660, 2011; further: 0% is about no effect
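Tetracycline-induced HEK293 TREx D1 cells, force-coupled to calcium signalling, were dye-loaded with a no-wash calcium kit. Compound was pin-added after a 10 s baseline. Fluorescence was read kinetically at 1 cycle/s for 180 s, with calcium rises flagged as agonism.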
TRHR enhancer – qHTS for Small Molecule Agonists and Allosteric Enhancers of Human TRH Receptor: Primary Screen for Enhancers; actives 0.66% (n = 360,000); Thyrotropin-releasing hormone receptor (Homo sapiens), P34981; TRHR cells, fluo-8 calcium fluorescence, EC20 TRH enhancement; enhancement, % at 2 µM; in the data active means enhancement above about 30%; further: 0% is about no effect
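TRHR-expressing cells loaded with fluo-8 calcium dye were read kinetically (ex 480/em 530) during compound addition, then stimulated with an EC20 of TRH (10 nM final). Enhancement of the Gq-mediated intracellular calcium response was scored.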
D1 antag – Antagonist of Human D 1 Dopamine Receptor: qHTS | D(1A) dopamine receptor (Homo sapiens), P21728 | HEK293 TREx D1 cells, calcium flux, dopamine EC80; hits give low values | activity change, negative = inhibition, % at 10 µM | actives 3.2% (n = 360,000) | AID 504652, 2011; in the data active means activity change below about -30%; further: on the % scale 0 is the no-effect control and ±100 the full control effect
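HEK293 T-REx cells expressing inducible, force-coupled D1 receptor; no-wash Ca dye, 30–90 min RT. Cmpd → 180 s read at 1 Hz → EC80 DA → 180 s read.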
* hit, by the source's call; x = not tested or not shown. Only some compounds are listed: those with a hit (about 4.6% of all), similar ones and a draw of the others. Unless noted, no stated cut-off is given here; in the data, active means activation above about 30%; inactive means the rest.

SMILES	D1 potentiator	TRHR ag	D1 agonist	TRHR enhancer	D1 antag
COc1ccc(C2=NCCc3cc(OC)c(OC)cc32)cc1	-12	0	3	3	-61*
CCC(C)NC(=O)CSc1nc2cc(S(=O)(=O)N3CCOCC3)ccc2n1CC (configuration not stated)	1	0	-1	1	-32*
Cc1ccccc1NC(=O)CCC(=O)N/N=C/c1ccncc1	-3	3	11	-3	-40*
COc1ccc(C(=O)Nc2cccc(OCc3cc(=O)n4c5c(sc4n3)CCCC5)c2)cc1OC	-2	0	2	3	6
COc1cc(NC(=O)c2cc(-c3ccccc3)on2)cc(OC)c1OC	-1	0	2	5	3
COc1ccc(C2/C(=C(/O)c3ccc4c(c3)CC(C)O4)C(=O)C(=O)N2Cc2cccnc2)cc1 (configuration not stated)	2	0	0	14	-42*
CCCn1c(=N)n(CC(=O)C(C)(C)C)c2ccccc21	-9	-1	9	31*	7
CCn1c(SCc2ccc(F)cc2Cl)nc(=O)c2c(C(=O)OC)cc(C3CC3)nc21	7	0	3	7	4
Cc1ccc(NC(=S)NCc2cccs2)cc1	0	0	0	1	-12
O=C(CSc1nnc(-c2ccc3c(c2)OCO3)o1)Oc1ccccc1	-1	0	0	3	13
COc1ccc(CCN2CCC(CNC(=O)c3cnn(-c4cccc(Cl)c4)c3C3CCN(C(=O)OC(C)(C)C)CC3)CC2)cc1	3	2	30	18	-2
COc1cc(C)ccc1OCC(=O)NC1CCCCCC1	-2	0	2	0	-30*
Cc1cccc(CNC(=O)C2CCN(c3nc4ccc(Cl)cc4[nH]3)CC2)c1	-1	-1	42*	-2	11
O=C(c1ccccc1)c1coc2ccc(O)c(Cl)c12	5	0	111*	-1	75
COc1ccc(CNC(=O)COC(=O)Cc2ccc(Cl)cc2Cl)cc1	-4	-2	17	3	-47*
Cc1oc(-c2cccc(Cl)c2)nc1CN1CCCC(C(=O)NCc2ccco2)C1 (configuration not stated)	-4	0	6	-9	-41*
COc1ccc(OC)c(CCNC(=O)c2nn(C)c3c2CSc2ccccc2-3)c1	-2	0	-2	2	16
CCOc1nc(Nc2ccc(OC)cc2OC)nc(OCC)n1	-5	0	6	-4	-31*
Cc1nc2ccccc2n1CCc1nc2c3ccccc3nc(SCC(=O)Nc3ccc(C(C)C)cc3)n2n1	-4	0	3	5	-20
COc1ccc(C)cc1NC(=O)C1CCN(S(=O)(=O)c2ccc3[nH]c4c(c3c2)CCCCC4)CC1	-3	0	4	6	-12
CCC(=O)N1CCc2cc(CNS(=O)(=O)c3cc(Cl)ccc3OC)ccc21	2	0	2	6	7
Cc1ccc(O)c(NC(=O)c2cc([N+](=O)[O-])ccc2Cl)c1	-4	-2	8	9	-30*
Cc1ccccc1-c1nn2c(=O)cc(CN3CCN(C(=O)/C=C/c4ccccc4)CC3)nc2s1	-6	-1	-1	-1	-32*
Cc1cccc2cc(CN(Cc3ccco3)C(=O)Nc3cccc(C#N)c3)c(Cl)nc12	-8	3	14	-5	-55*
Cc1noc(C)c1-c1ccc2ncnc(NCc3cccc(-c4ccccc4)c3)c2c1	-6	1	16	1	-34*
SMILES	D1 potentiator	TRHR ag	D1 agonist	TRHR enhancer	D1 antag
CCC1CCCCN1CCCNC(=O)c1c(C)oc2ncn(CC(C)C)c(=O)c12 (configuration not stated)	-2	1	-1	-13	9
Cc1ccc(SCC(=O)OCC(=O)NCc2cccs2)cc1	-2	0	0	-1	-2
COc1ccc(N2CCN(c3ccc(-c4nc(-c5ccccc5C)no4)cc3[N+](=O)[O-])CC2)cc1	-1	1	15	2	-9
O=C(COC(=O)c1ccccc1C(=O)c1ccc(Cl)c([N+](=O)[O-])c1)NC1CCCCCC1	-5	-1	3	-2	-34*
CCCCN1C(=O)C2(NNc3ccccc3O2)c2ccccc21 (configuration not stated)	-2	14	74*	-15	x
COc1cc2cc(Oc3ccc4ccc(=O)oc4c3)c(=O)oc2cc1OC(=O)/C=C/c1ccccc1	-7	-1	2	12	-62*
CC(C)(C)N(Cc1ccccc1)C(=O)CN1C(=O)NC2(CCCCCC2)C1=O	x	0	1	6	-75*
COc1ccccc1CN1C[C@@H]2C[C@@H](c3cccc(C)n3)N3CCC[C@@]23C1=O	-3	-1	2	17	-6
O=c1cc(-c2ccccc2Cl)oc2c(NS(=O)(=O)c3cc(Cl)cc(Cl)c3O)ccc(O)c12	-9	8	82*	-8	-52*
Cc1ccccc1-c1nnn(Cc2cccc(S(=O)(=O)N3CCOCC3)c2)n1	-8	0	13	4	-33*
CCc1ccc2oc(C(=O)Nc3cccc(C(F)(F)F)c3)cc(=O)c2c1	1	0	3	45*	-16
COc1cccc2cc(-c3nc4ccccc4[nH]3)c(=O)oc12	-1	0	1	4	-8
CS(=O)(=O)NCCNc1ncc(C(F)(F)F)cc1Cl	0	0	1	-3	-32*
Cc1ccc(Oc2nc3c(c(=O)n(Cc4ccccc4)c(=O)n3C)n2C)cc1C	-8	1	2	-2	-12
Cc1nc2sccn2c(=O)c1S(=O)(=O)NCC1CCN(Cc2ccccc2Cl)CC1	9	1	5	-1	-66*
CC1=Nc2cc(C(=O)NCCc3ccc(Cl)cc3)ccc2Sc2c(C)ccc(C)c21	2	1	7	6	4
Cc1cc(C)c(S(=O)(=O)N2CCC(N3CCN(Cc4ccc(F)cc4)C(=O)C3=O)CC2)c(C)c1	1	-1	0	1	-7
O=C(Nc1c2c(nn1-c1ccc(Cl)cc1)CS(=O)(=O)C2)c1ccc2c(c1)OCO2	2	0	2	-1	-17
O=C(NCc1ccccc1Br)C1CCCN(C(=O)N2CCOc3ccccc32)C1 (configuration not stated)	-2	0	23	-2	-15
COc1cc(OC)c2c(c1)C(=O)OC2OC (configuration not stated)	-1	0	1	36*	12
O=C(c1cc2ccccc2o1)N(Cc1nnc(-c2ccccc2Cl)o1)C1CC1	-1	0	4	-2	3
Oc1c(C(c2ccccc2Cl)N2CCN(Cc3ccccc3)CC2)sc2nc(-c3ccco3)nn12 (configuration not stated)	0	0	-4	0	x
